A short description of assay [1]: Nuclear factor erythroid 2-related factor 2/antioxidant responsive element (Nrf2/ARE) small molecule agonists: qHTS cell viability counter screen in human keratinocytes (AID 1919968; active means well fitted curve in the direction sought with a large enough effect in the repeat runs; an effect the other way counts as inactive or inconclusive; further: nearly all actives have a fitted effect of over 55% in size). The procedure, abridged: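 Cells of the KeratinoSens line were plated at 1,500 per well and left for 5 h before compound transfer from DMSO stocks. After a 23 h incubation (37 C, 5% CO2), CellTiter-Fluor was added. Signal was taken as fluorescence intensity 1 h later.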

Assay [2] can be described thus: Nuclear factor erythroid 2-related factor 2/antioxidant responsive element (Nrf2/ARE) small molecule agonists: luciferase reporter gene qHTS assay in human keratinocytes (AID 1919969). Further: nearly all actives have a fitted effect of over 35% in size.
Assay [3] concerns the target Gonadotropin-releasing hormone receptor (Homo sapiens) (UniProt P30968). The experiment in a line: Human gonadotropin-releasing hormone receptor (GnRHR) small molecule agonists, calcium flux assay in GnRHR-HEK293 cells (AID 1920063). Further: nearly all actives have a fitted effect of over 35% in size. The gist of the method:
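Compounds dissolved in DMSO are pin-transferred onto dye-loaded GnRHR-HEK293 cells, which were seeded 18 h before at 37 C/5% CO2. Calcium signal is read as fluorescence intensity at 1 s intervals for 3 min.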

Assay [4] addresses KiSS-1 receptor (Homo sapiens) (UniProt Q969F8). The experiment in a line: Human kisspeptin (KISS1R) small molecule agonists, calcium flux assay in KISS1R-HEK293 cells (AID 1920064; active means well fitted curve in the direction sought with a large enough effect in the repeat runs; an effect the other way counts as inactive or inconclusive). The gist of the method:
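Cell line: HEK293, stable human KISS1R. Dye loading 1 h at 37 C after 18 h culture. Read: kinetic fluorescence, 480/540 nm, 3 min at 1 s intervals.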
Background: Calcium flux is commonly read through the fluorescence of an indicator in the cells.

Assay [5] can be described thus: G protein-coupled receptor (GPCR) small molecule agonists, calcium flux assay: HEK293 wild type cell line counter screen (AID 1920065). The gist of the method:
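Tox21 10K compounds, 15 concentrations each in triplicate, pin-transferred in DMSO onto dye-loaded cells; kinetic read at 480/540 nm for 3 min, 1 s intervals.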

Assay [6] is described as follows: p53 small molecule agonists, cell-based qHTS assay with human liver microsomes (AID 1963577). The gist of the method: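 Fluorescence of the beta-lactamase reporter in p53RE-bla cells, detected with LiveBLAzer substrate (2 h, room temperature, dark), served as the read-out after 16 h compound exposure at 37 C with human liver microsomes and NADPH, each 0.5 mg/mL final.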

Assay [7] can be described thus: p53 small molecule agonists, cell-based qHTS assay with rat liver microsomes (AID 1963578). The gist of the method: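 Cells carrying a p53 response element–beta-lactamase reporter were plated and rested 5 h, then dosed with compound in DMSO plus rat liver microsomes and NADPH, each at 0.5 mg/mL final. After 16 h at 37 C, LiveBLAzer substrate was added for 2 h.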
(In general: Quantitative high-throughput screening tests each substance at several concentrations.)

Assay [8] is described as follows: p53 small molecule agonists, cell-based qHTS assay with human liver microsomes: qHTS cell viability counter screen (AID 1963579). Further: nearly all actives have a fitted effect of over 45% in size. The gist of the method:
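Cytotoxicity counter screen: p53RE-bla, 4,000 cells/well; 5 h settle, 37 C/5% CO2; cpd + HLM 0.5 mg/mL + NADPH 0.5 mg/mL (final); 16 h, 37 C; CellTiter-Glo, 30 min RT, luminescence.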

A short description of assay [9]: p53 small molecule agonists, cell-based qHTS assay with rat liver microsomes: qHTS cell viability counter screen (AID 1963580). Further: nearly all actives have a fitted effect of over 45% in size. The procedure, abridged: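 Rat liver microsome (0.5 mg/mL final) and NADPH (0.5 mg/mL final) co-incubation with compounds for 16 h at 37 C on HCT-116 p53RE-bla cells; cytotoxicity taken from intracellular ATP luminescence.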
Assay [10] in a line: p53 small molecule agonists, cell-based qHTS assay: qHTS cell viability counter screen (AID 1963581). Further: nearly all actives have a fitted effect of over 45% in size. The gist of the method: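 ATP content measured by luminescence in HCT-116 p53RE-bla cells treated 16 h at 37 C, same wells as the reporter screen.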
A short description of assay [11]: p53 small molecule agonists, cell-based qHTS assay (AID 1963582; active means well fitted activation curve with a large enough effect in the signal ratio in the repeat runs, not every such curve was filed as active; the % refers to the signal ratio). The gist of the method: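 16 h compound exposure (37 C) of p53 response element–bla cells, preceded by 5 h recovery at 37 C/5% CO2; read-out via LiveBLAzer B/G FRET substrate, 2 h RT, fluorescence intensity.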
The target of assay [12] is 5-hydroxytryptamine receptor 2A (Homo sapiens) (UniProt P28223). The experiment in a line: 5-hydroxytryptamine receptor 2A (HTR2A) small molecule agonists, cell-based qHTS assay (AID 1963587). Further: nearly all actives have a fitted effect of over 30% in size. The procedure, abridged:
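Kinetic calcium-flux fluorescence (2 min, 1 sec intervals) after compound addition in agonist mode. HTR2A-CHO cells were cultured 18 h, then dye-loaded 1 h at 37 C.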

Assay [13] deals with Muscarinic acetylcholine receptor M1 (Homo sapiens) (UniProt P11229). The experiment in a line: Cholinergic receptor muscarinic 1 (CHRM1) small molecule antagonists, cell-based qHTS assay (AID 1963588). Further: nearly all actives have a fitted effect of over 40% in size. The gist of the method:
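Compounds were tested at 15 concentrations in three independent runs. Dye-loaded CHRM1-CHO cells were exposed 5 min at room temperature before stimulation by acetylcholine added at 50nM. Intracellular calcium was read kinetically on FDSS for 3 min.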

Assay [14] shares this target. The experiment in a line: Cholinergic receptor muscarinic 1 (CHRM1) small molecule agonists, cell-based qHTS assay (AID 1963589). Further: nearly all actives have a fitted effect of over 35% in size. Further: potency means the concentration at half of the fitted maximal effect. The gist of the method: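 Homogeneous fluorescence calcium flux, agonist mode. Human M1-expressing CHO cells; compound dosed at 15 concentrations, three independent runs; signal sampled every 1 sec.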
Assay [15] can be described thus: cAMP Responsive Elements (CRE) small molecule agonists, cell-based qHTS assay (AID 1963590). The gist of the method: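 HEK 293T cells stably bearing CRE-bla were plated at 2,000 cells per well and rested 18 h. Compounds, positive controls or DMSO were added for 3 h at 37 C. LiveBLAzer B/G substrate was then loaded for 2 h at room temperature.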
Assay [16] in a line: cAMP Responsive Elements (CRE) small molecule antagonists, cell-based qHTS assay (AID 1963591; active means well fitted inhibition curve with a large enough effect in the signal ratio in the repeat runs, not every such curve was filed as active; the % refers to the signal ratio). The procedure, abridged: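 First, CRE-bla HEK293T cells settled 18 h at 37 C. Next, compound and 0.25 uM final NKH477 were applied for 3 h. Last, LiveBLAzer B/G substrate was loaded for 2 h at room temperature.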
The target in assay [17] is D(2) dopamine receptor (Homo sapiens) (UniProt P14416). The experiment in a line: Dopamine D2 receptor (DRD2) small molecule agonists, cell-based qHTS assay (AID 1963594). Further: nearly all actives have a fitted effect of over 35% in size. The procedure, abridged: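 cAMP accumulation in DRD2-HEK293 cells measured by HTRF after 1 h detection; compounds added 10 min before NKH477 (200nM […]) forskolin-analogue stimulation, 30 min at room temperature, with Ro20-1724 present at 0.1 mM final.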

Assay [18] has the same target. The experiment in a line: Dopamine D2 receptor (DRD2) small molecule antagonists, cell-based qHTS assay (AID 1963595; active means well fitted inhibition curve with a large enough effect in the signal ratio in the repeat runs, with a control signal flat; the % refers to the signal ratio). The gist of the method:
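HEK293 cells stably expressing DRD2, preincubated with 0.1 mM Ro20-1724 and compounds 10 min, were stimulated with 200 nM NKH477 plus 12 nM quinpirole for 30 min at room temperature; cAMP measured by HTRF (665/620 nm).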

Assay [19] addresses 5-hydroxytryptamine receptor 2A (Homo sapiens) (UniProt P28223). The experiment in a line: 5-hydroxytryptamine receptor 2A (HTR2A) small molecule antagonists, cell-based qHTS assay (AID 1963586). Further: nearly all actives have a fitted effect of over 45% in size. The gist of the method: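 CHO cells stably expressing human HTR2A were plated for 18 h at 37 C, then loaded with calcium dye for 1 h. Compounds were preincubated 5 min at room temperature before DOI (4 nM solution) was added. Kinetic fluorescence was read for 3 min.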

Assay [20] has as its target Beta-2 adrenergic receptor (Homo sapiens) (UniProt P07550). The experiment in a line: Adrenergic beta2 receptor (ADRB2) small molecule antagonists, cell-based qHTS assay (AID 1963592). Further: series mostly up to about 92 µM; nearly all actives have a fitted effect of over 50% in size. The gist of the method:
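Assay format: CHO-ADRB2 cells, 18-20hr seeding at 37C/5% CO2, then compound plus 1nM isoproterenol agonist mix for 0.5hr RT. Homogeneous time-resolved fluorescence cAMP detection after 1hr, expressed as 665/615 nm ratio.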

Structures are written as SMILES. Inconclusive results are not listed. Active and inactive are the calls of the source. Unless noted, the call rests on the fitted dose curve.

Seven compounds from PubChem BioAssay (Tox21) can be followed below.

5-hydroxytryptamine receptor 2A (Homo sapiens), sequence (P28223 whole entry, looked up): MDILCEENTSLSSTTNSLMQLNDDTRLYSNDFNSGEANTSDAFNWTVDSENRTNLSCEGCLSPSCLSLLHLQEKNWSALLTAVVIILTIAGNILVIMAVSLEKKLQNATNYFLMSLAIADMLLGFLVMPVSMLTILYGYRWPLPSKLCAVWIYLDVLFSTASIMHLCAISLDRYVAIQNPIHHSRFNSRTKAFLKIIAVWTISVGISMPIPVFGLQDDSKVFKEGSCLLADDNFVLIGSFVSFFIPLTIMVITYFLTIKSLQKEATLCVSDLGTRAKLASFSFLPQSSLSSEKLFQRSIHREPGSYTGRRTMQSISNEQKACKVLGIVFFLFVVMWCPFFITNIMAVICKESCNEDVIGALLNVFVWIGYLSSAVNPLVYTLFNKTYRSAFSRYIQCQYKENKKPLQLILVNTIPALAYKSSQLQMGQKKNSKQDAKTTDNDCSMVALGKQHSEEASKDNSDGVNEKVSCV
Muscarinic acetylcholine receptor M1 (Homo sapiens), sequence (P11229 whole entry, looked up): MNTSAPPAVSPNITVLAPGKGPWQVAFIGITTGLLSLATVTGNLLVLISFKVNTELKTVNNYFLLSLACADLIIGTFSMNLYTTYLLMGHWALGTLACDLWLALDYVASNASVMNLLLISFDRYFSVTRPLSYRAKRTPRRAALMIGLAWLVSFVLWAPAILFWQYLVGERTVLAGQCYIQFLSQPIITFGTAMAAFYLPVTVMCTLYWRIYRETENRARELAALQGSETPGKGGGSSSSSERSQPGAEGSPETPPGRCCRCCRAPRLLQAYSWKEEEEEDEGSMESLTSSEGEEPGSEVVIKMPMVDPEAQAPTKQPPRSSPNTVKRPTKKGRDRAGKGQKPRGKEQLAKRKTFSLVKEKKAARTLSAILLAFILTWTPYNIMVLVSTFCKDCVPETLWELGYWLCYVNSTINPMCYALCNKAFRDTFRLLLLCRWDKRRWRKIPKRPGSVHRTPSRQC
KiSS-1 receptor (Homo sapiens), sequence (Q969F8 whole entry, looked up): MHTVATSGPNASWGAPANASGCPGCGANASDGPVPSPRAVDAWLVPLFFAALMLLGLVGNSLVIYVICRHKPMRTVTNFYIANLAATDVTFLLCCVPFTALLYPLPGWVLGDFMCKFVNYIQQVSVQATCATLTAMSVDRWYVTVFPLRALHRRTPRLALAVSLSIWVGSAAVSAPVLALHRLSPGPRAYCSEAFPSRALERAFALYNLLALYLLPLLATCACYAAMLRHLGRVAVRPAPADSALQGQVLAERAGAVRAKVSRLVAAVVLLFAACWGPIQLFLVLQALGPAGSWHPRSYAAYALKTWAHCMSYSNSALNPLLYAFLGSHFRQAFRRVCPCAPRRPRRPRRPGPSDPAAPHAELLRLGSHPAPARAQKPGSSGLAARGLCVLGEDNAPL
Beta-2 adrenergic receptor (Homo sapiens), sequence (P07550 whole entry, looked up): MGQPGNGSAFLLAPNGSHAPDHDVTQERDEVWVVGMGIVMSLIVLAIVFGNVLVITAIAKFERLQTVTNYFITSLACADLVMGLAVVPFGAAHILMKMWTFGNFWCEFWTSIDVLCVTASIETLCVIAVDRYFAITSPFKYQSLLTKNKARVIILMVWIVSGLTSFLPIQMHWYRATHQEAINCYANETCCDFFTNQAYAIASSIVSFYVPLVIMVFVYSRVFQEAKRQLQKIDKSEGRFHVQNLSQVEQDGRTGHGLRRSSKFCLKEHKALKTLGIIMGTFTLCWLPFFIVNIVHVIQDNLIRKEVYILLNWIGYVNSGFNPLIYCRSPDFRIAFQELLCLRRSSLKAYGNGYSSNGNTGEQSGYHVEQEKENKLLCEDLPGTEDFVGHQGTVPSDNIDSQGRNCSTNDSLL
Gonadotropin-releasing hormone receptor (Homo sapiens), sequence (P30968 whole entry, looked up): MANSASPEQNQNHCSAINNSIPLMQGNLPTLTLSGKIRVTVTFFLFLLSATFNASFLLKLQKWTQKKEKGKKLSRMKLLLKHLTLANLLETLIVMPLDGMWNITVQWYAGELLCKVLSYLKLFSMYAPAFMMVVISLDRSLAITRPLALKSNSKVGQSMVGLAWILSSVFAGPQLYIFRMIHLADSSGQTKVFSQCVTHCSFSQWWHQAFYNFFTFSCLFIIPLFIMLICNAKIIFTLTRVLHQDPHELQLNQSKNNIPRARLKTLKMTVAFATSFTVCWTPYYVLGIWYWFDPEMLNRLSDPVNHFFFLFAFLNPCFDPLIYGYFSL
D(2) dopamine receptor (Homo sapiens), sequence (P14416 whole entry, looked up): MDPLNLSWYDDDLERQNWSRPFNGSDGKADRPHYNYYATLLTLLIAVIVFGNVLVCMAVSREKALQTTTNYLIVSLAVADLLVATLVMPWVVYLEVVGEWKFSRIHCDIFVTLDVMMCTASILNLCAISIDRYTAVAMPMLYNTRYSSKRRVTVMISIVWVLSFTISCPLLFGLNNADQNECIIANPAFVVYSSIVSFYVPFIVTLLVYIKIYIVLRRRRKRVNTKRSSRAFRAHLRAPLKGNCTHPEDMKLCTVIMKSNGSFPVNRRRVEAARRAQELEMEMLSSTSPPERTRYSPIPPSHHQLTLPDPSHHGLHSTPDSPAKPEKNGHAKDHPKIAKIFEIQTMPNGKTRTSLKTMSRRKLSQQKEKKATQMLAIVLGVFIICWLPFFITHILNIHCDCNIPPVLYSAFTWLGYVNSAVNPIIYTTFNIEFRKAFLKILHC

As to `CCCCCCCN`, the Potency result in assay [1], in [2], in assay [3], in assay [4], in assay [5] and in assay [6] was “inactive” in each case. The Potency result in assay [7], in assay [8], in [9], in assay [10], in assay [11] and in [12] was “inactive” throughout. For the same compound, the Potency result in assay [13], in [14], in [15], in assay [16], in [17] and in assay [18] was “inactive” in each case.
With `CS(=O)(=O)O`, the Potency entry in assay [1], in assay [2], in [3], in [4], in [5] and in assay [6] was “inactive” throughout. The Potency result in [7], in [8], in [9], in [10], in [19] and in [12] was “inactive” in each case. For the same compound, the Potency entry in assay [13], in [14], in assay [15], in assay [16], in assay [20] and in assay [17] was “inactive” each time. In addition, the Potency entry in assay [18] is “inactive”.
`C(/C=C/C=C/Nc1ccccc1)=Nc1ccccc1`: the Potency result in [1], in assay [2], in assay [3], in assay [4], in assay [5] and in [6] was “inactive” in each case. For the same compound, the Potency entry in [7], in assay [8], in [9], in assay [10], in [11] and in assay [12] was “inactive” in each case. In addition, the Potency result in [14], in assay [15], in [20], in assay [17] and in assay [18] was “inactive” in each case.
With `O=C(Cn1ccnc1[N+](=O)[O-])NCc1ccccc1`, the Potency result in [1], in assay [2], in assay [3], in assay [4], in assay [5] and in assay [6] was “inactive” throughout. The Potency result in [7], in assay [8], in [9], in [11], in assay [19] and in assay [12] was “inactive” each time. Further, the Potency result in assay [13], in [14], in [15], in [16], in assay [20] and in assay [18] was “inactive” throughout.
With `OC1OC[C@@H](O)[C@H](O)[C@H]1O` (stereo not given in full), the Potency entry in assay [1], in assay [2], in [3], in [4], in assay [5] and in assay [6] was “inactive” each time. Moreover, the Potency entry in assay [7], in assay [8], in assay [9], in assay [11], in assay [12] and in assay [13] was “inactive” throughout. The Potency entry in assay [15], in [20], in assay [17] and in assay [18] was “inactive” in each case.
Consider `Cc1c(I)c(=O)n(-c2ccccc2)n1C`, for which the Potency result in [1], in [2], in assay [3], in assay [4], in assay [5] and in assay [6] was “inactive” in each case. Further, the Potency result in assay [7], in assay [8], in assay [9], in assay [11], in assay [19] and in assay [12] was “inactive” throughout. Besides, the Potency entry in assay [13], in assay [15], in assay [16], in assay [20] and in assay [18] was “inactive” each time. Besides, the Potency in assay [14] was 37.9 nM (active).
With `CCCCCCCCS(=O)(=O)Cl`, the Potency result in [1], in assay [2], in [3], in assay [4], in assay [5] and in [6] was “inactive” throughout. Further, the Potency result in assay [7], in assay [8], in assay [9], in assay [11], in assay [19] and in assay [12] was “inactive” in each case. For the same compound, the Potency result in [13], in assay [14], in assay [15], in assay [16], in assay [20] and in assay [17] was “inactive” each time. The Potency entry in [18] is “inactive”.
